A selection: hits, their analogues and other compounds. The true share with any hit is near 4.4%.
tim10-1 inh: tim10-1 yeast growth inhibition; S. cerevisiae tim10-1 ts strain growth, BacTiter-Glo, 24 h; actives 2.2% (n = 330,000); AID 463190; inhibition, % at 20 µM;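 active = inhibition of at least 40%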;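 also: mutant grown at 25 °C; 0% = DMSO wells with yeast and 100% = wells holding no yeast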
TIM10 inh: growth inhibitors of TIM10 yeast strain; inhibition, % at 10 µM; actives 1.4% (n = 330,000); S. cerevisiae TIM10 strain growth, BacTiter-Glo luminescence, 24 h;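 active = inhibition of 40% or more at the single tested concentration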;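 also: wild-type TIM10 isogenic control strain grown at permissive 25 °C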
SKKanGAS inh: inhibitors of SKKanGAS S. pyogenes growth in kanamycin (SK-promoter or general growth effect) | actives 1.3% (n = 300,000) | inhibition, % at 7.5 µM | BacTiter-Glo, 6 h;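 active = mean replicate score, as percent of positive control median, at least 50; inconclusive = mean below 50 but one replicate at or above 50; inactive = mean and every replicate below 50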;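 also: strain carries kanamycin resistance gene driven by streptokinase promoter and grows in 40 µg/ml kanamycin; loss of luminescence reflects streptokinase promoter inhibition or plain growth inhibition; 0% = median of DMSO wells and 100% = positive control at its reference dose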
PfHsp90 yeast 2: reduces growth (ATP signal) of yeast expressing P. falciparum Hsp90 | actives 0.32% (n = 310,000) | S. cerevisiae expressing PfHsp90, BacTiter-Glo ATP, 48 h; yeast lacking PDR1 and PDR3 efflux regulators | inhibition, % at 9.4 µM;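 active = every replicate shows inhibition above about 80%, whatever the replicate mean, limit read from the data; inconclusive = mean inhibition reaches the set limit but some replicate falls short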;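 also: 0% = DMSO neutral controls and 100% = 20 µM radicicol positive controls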
tim23-1 inh: tim23-1 yeast growth inhibition | inhibition, % at 20 µM | actives 1.3% (n = 330,000) | S. cerevisiae tim23-1 growth, BacTiter-Glo luminescence, 24 h | AID 463212;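 active = growth inhibition of the mutant yeast at or above 50%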;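 also: temperature-sensitive mutant grown at 25 °C; plate controls were DMSO-treated mutant yeast for no effect and medium wells lacking yeast for full effect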
tim23-1 conf: confirmation of tim23-1 mutant yeast growth inhibitors; shares compounds with tim23-1 inh; S. cerevisiae tim23-1 growth, BacTiter-Glo luminescence, 24 h; inhibition, % at 20 µM; actives 83% (n = 4,400);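 active = inhibition above about 39% in either of two replicate wells at 20 µM, limit read from the data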;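 also: temperature-sensitive tim23-1 mutant grown at 25 °C; 0% = DMSO wells with yeast and 100% = medium wells without yeast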
* hit, by the source's call; ? = inconclusive; . = no result shown.

SMILES	tim10-1 inh	TIM10 inh	SKKanGAS inh	PfHsp90 yeast 2	tim23-1 inh	tim23-1 conf
COc1ccc2c(c1)CCc1c(C(=O)N(C)c3ccccc3)noc1-2	0	16	-14	-21	25	.
O=C(Nc1nnc(S(=O)(=O)N2CCOCC2)s1)c1ccccc1F	3	16	14	6	23	.
Cc1cccn2c(=O)c(/C=C(\C#N)S(=O)(=O)c3ccccc3)c(Oc3ccc(Cl)cc3)nc12	0	20	5	7	50*	36
CCCCC(=O)NC(c1ccc(Cl)cc1)c1ccc2cccnc2c1O (stereo unspecified)	-19	-42	70*	114*	56*	49*
CCOC(=O)c1ccc(NC(=O)/C=C/c2cccs2)cc1	9	19	-4	14	61*	52*
COc1ccc(C2CC(c3ccc(Br)cc3)=NN2C(=O)CCC(=O)O)cc1OC (stereo unspecified)	1	-1	-5	11	96*	15
O=C(NC(=S)Nc1ccccc1)c1cccs1	19	1	1	-11	38	.
C[C@@]12C(=O)Nc3ccc(Br)cc3C(=O)N1[C@H]1c3ccccc3OC[C@@H]1[C@@H]2c1ccccc1	2	20	.	105*	61*	57*
COC(=O)c1c(NC(=O)C(=O)N2CCOCC2)sc2c1CCC2	24	11	6	1	22	.
C=C(C)Cn1c(SCC#N)nc2ccccc2c1=O	-17	-2	16	-13	4	.
Nc1ccc(O)c2c1C(=O)c1ccccc1C2=O	13	1	4	-32	53*	55*
Cc1nc2cc(C(=O)OCC(=O)Nc3cccc(Cl)c3)ccc2n1-c1ccccc1	12	16	19	49	53*	30
COc1ccc(NC(=O)C#Cc2ccccc2)cc1	-26	24	0	-11	51*	55*
Cc1cccc(N2CN(S(=O)(=O)c3cccc([N+](=O)[O-])c3)c3nc4ccccc4nc32)c1	15	0	.	-11	19	.
O=C(OCC(=O)C12CC3CC(CC(C3)C1)C2)c1ccc(O)cc1	-6	-3	.	99*	63*	61*
CCOC(=O)c1c(C)[nH]c(C(=O)N/N=C\c2ccccc2O)c1C	.	.	15	2	.	.
COc1ccc(C2=C(C=O)Cc3ccccc3O2)cc1	33	25	-7	-12	51*	53*
Cc1ccc(C(=O)Nc2ncc([N+](=O)[O-])s2)cc1	.	.	13	1	.	.
Cc1ccc(-c2nc(Nc3cccc(O)c3)c3ccccc3n2)cc1	16	22	20	26	83*	-21
Cc1cc(Cl)ccc1NC(=O)CCC(=O)N/N=C/c1cc([N+](=O)[O-])ccc1O	2	-14	7	4	-18	.
O=C(NC1CCCCCC1)c1c(O)nc2sccn2c1=O	39	37	34	-10	69*	46*
Cc1c(NS(=O)(=O)c2cccs2)cccc1-c1nc2cccnc2s1	33	28	-2	4	59*	56*
CCc1nnc(NC(=O)CCC(=O)N2CCC(Cc3ccccc3)CC2)s1	20	6	1	-21	18	.
O=C(Nc1ccc2c(c1)OCCO2)c1cccc(Cl)c1	-6	33	1	21	51*	57*
CCC(C)NC(=O)c1cc2c(=O)n(CC)c3ccccc3c2s1 (stereo unspecified)	34	13	7	-4	52*	49*
Cc1cccc(NC(=S)NC(=O)/C=C/c2ccco2)n1	23	21	-8	.	57*	40*
CCOc1ccccc1/C=C(\C#N)C(=O)NC1CC1	28	39	-2	.	55*	52*
CS(=O)(=O)N1CCN(C(=O)NC23CC4CC(CC(C4)C2)C3)CC1	13	-2	-5	-2	-12	.
Cn1ccnc1C(=O)c1cc(SCC(=O)NC2CC2)nc2ccccc12	13	-25	2	-14	8	.
Nc1cccc(C#Cc2ccc3c(=O)c4ccccc4oc3c2)c1	-5	-5	.	-42	-5	.

Assay outcomes deposited in PubChem BioAssay by several laboratories.
